Screening results: PubChem BioAssay, National Center for Advancing Translational Sciences (NCATS)
HCMV inh – human cytomegalovirus inhibition | HFF cells, HCMV-luciferase reporter, 72 h; stronger effect = lower value | activity change, negative = inhibition, % at 57.5 µM | 410,000 tested, 4.5% active | AID 1259415; in the data active = activity change below about -60%; inconclusive = no clear call, values can overlap the other calls; inactive = above about -39%; also: % is scaled to controls: 0 for no effect and ±100 for the full control effect
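Two-dose cell screen: HFF monolayers treated with compounds and infected with luciferase-expressing HCMV at 1 PFU/cell, 72 h at 37C, then lysed for luciferase measurement.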
Pf growth 48h – inhibits P. falciparum growth in the first generation, 48 h; 310,000 tested, 5.9% active; Potency, µM (top dose mostly 28.7 µM), for the others: at the highest dose activity change, negative = inhibition, usual class: inhibitors; P. falciparum luciferase growth in erythrocytes, 48 h; AID 504832; also: potency is read from the fitted curve at half-maximal effect; % is scaled to controls: 0 for no effect and ±100 for the full control effect
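Luciferase-expressing P. falciparum in infected erythrocytes (2% hematocrit, 0.1% parasitemia final) in RPMI 1640/0.5% Albumax were exposed to compound for 48 hours at 37 C, 5% CO2; growth read as luminescence.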
Cycloheximide cs – affects cycloheximide protein synthesis inhibition readout, counter-screen; 300,000 tested, 12% active; max response, %; cell reporter, cycloheximide protein synthesis inhibition counterscreen; in the data active = max response mostly above about 13%, no sharp cut-off; inactive = mostly below about 14%; also: read at 38.3 µM for the half of the compounds with a filed dose; 0% is about no effect
Pf growth 96h – inhibits malaria parasite growth, 96 h; P. falciparum luciferase reporter growth, 96 h; Potency, µM (doses to about 28.7 µM), without a hit: at the top dose activity change, negative = inhibition, hits mostly inhibitors; 320,000 tested, 6.9% active; also: potency is read from the fitted curve at half-maximal effect; % is scaled to controls: 0 for no effect and ±100 for the full control effect
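Delayed-death screen, second-generation endpoint: infected erythrocytes, 2% hematocrit, 0.05% parasitemia final; 96 hours at 37 C, 5% CO2; luciferase detection reagent; luminescence decrease equals reduced growth.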
Shiga toxin inh – Shiga toxin inhibition; inhibition, % at 38.7 µM; 290,000 tested, 9.2% active; Vero cells, Shiga toxin protein synthesis inhibition reporter; AID 2315; in the data active = inhibition mostly above about 28%, no sharp cut-off; inactive = mostly below about 43%; also: 0% is about no effect
HCV inh – blocks hepatitis C virus; AID 651820; 340,000 tested, 3.4% active; Potency, µM (highest dose often 41.8 µM), without a hit: top-dose activity change, negative = inhibition, most hits filed as inhibitors; Huh7.5.1 HCVcc-Cre infection, luciferase reporter, 44 h; also: potency is read from the fitted curve at half-maximal effect; % is scaled to controls: 0 for no effect and ±100 for the full control effect
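Cells (1,000/well) were plated 4 h before compound, then infected with HCVcc-Cre virus (~0.5 moi). After 44 h further culture, infection was read as luciferase luminescence following a 15 min substrate incubation at room temperature.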
* = called active by the depositor; ? = inconclusive; . = no result shown. Rows were chosen to be rich in hits. Some 21% of all compounds tested hit in one or more screens of this group. Unless noted, calls follow the shape of the dose curve; as a rule, active = well fitted inhibition curve with a large enough effect; inconclusive = small, poorly fitted or top-dose-only effect, or another doubt; inactive = no such curve, though single readings can be large or run the other way.

SMILES	HCMV inh	Pf growth 48h	Cycloheximide cs	Pf growth 96h	Shiga toxin inh	HCV inh
CN(CC(=O)N1CCN(c2ccc(F)cc2)CC1)S(=O)(=O)c1ccc(F)cc1	-10	6%	14	?	33*	2%
O=C(CSc1n[nH]c(=O)n1Cc1ccco1)N1CCOCC1	10	37%	16*	1%	-6	15%
CC1CN(c2cc(-c3ccccc3)c3ccccc3n2)CC(C)O1 (stereo not drawn)	-20	.	-3	2.6µM*	37	-26%
COc1ccc2c(c1OC)C(=O)N(c1ccc(F)cc1)C2	125	51%	36*	-26%	65*	13%
O=C(Nc1ccc2c(c1)OCO2)c1cnccn1	13	487%	21*	7%	88*	30%
CC(C)COc1ccc(C(=O)Nc2cc(S(=O)(=O)N3CCOCC3)ccc2N2CCCC2)cc1	2	8.3µM*	.	?	.	-25%
CS(=O)(=O)c1cccc(-c2nnc(NC(=O)c3ccc4c(c3)OCCO4)o2)c1	18	.	.	.	.	.
COc1ccccc1NC(=O)C(C)Sc1nc2ccccc2c(=O)n1CC1CCCO1 (stereo not drawn)	-38	10µM*	.	?	.	?
CCc1nnc(NC(=O)CSCc2cc(=O)n3ccsc3n2)s1	?	-6%	-1	?	1	9%
COc1ccc(-c2ccc(=O)n(Cc3cccc([N+](=O)[O-])c3)n2)cc1	-38	-25%	10	-27%	-5	11µM*
CN(C)N1C(N)=C(C#N)C(c2cccnc2)C2=C1CCCC2=O (stereo not drawn)	5	-17%	-1	13µM*	-8	3%
CSc1cc(-c2ccco2)oc1C(=O)c1ccco1	-9	.	.	.	.	?
COc1ccccc1-c1cc(C(=O)NC(C)C)no1	107	119%	34*	39%	83*	?
COC(=O)C1=COC(C)C2CN3CCC4(C(=O)Nc5ccccc54)C3CC12 (stereo not drawn)	-3	-16%	-5	?	-10	2%
CCOc1cc(N2CCOCC2)c(OCC)cc1NCC(=O)N1CCN(Cc2ccccc2)CC1	0	?	7	5.9µM*	-15	?
CN(CC(=O)N1CCN(c2ccccc2)CC1)S(=O)(=O)c1cnc[nH]1	-13	10%	-1	31%	-19	3%
CCN1CCN(c2ccc(S(=O)(=O)N3CCCCC3)cc2NC(=O)COc2ccccc2)CC1	-3	12µM*	.	?	.	?
O=C(NCc1ccccc1Cl)c1ccc2c(c1)NC(=O)C(CS(=O)(=O)Cc1ccc(F)cc1Cl)N2 (stereo not drawn)	-26	.	.	.	.	.
CNC(=O)C1CCC(Cn2c(=O)c3sccc3n(CC(=O)Nc3ccc(C)c(F)c3)c2=O)CC1 (stereo not drawn)	6	.	.	.	.	.
COc1ccc(-c2nn(-c3ccccc3)cc2/C=N/Nc2ccc3ccccc3n2)cc1OC	-26	2.6µM*	34*	2.3µM*	80*	10µM*
COc1ccccc1C(=O)COC(=O)c1cccc(-n2cnnn2)c1	3	50%	.	24%	.	0%
COC(=O)c1c(NC(=O)CSc2nnc(Cn3nnc4ccccc43)n2C)sc(C)c1C	-1	-23%	1	7.4µM*	49	16%
CCOC(=O)c1nn(-c2ccc(C)cc2)c(=O)cc1OCC(=O)Nc1ccc(OC)cc1	-24	-9%	.	26%	.	9%
CCOc1ccc(CCNC(=O)Cn2nnc(-c3ccc(C(F)(F)F)cc3)n2)cc1OCC	1	.	.	.	.	.
C#CCNC(=O)C1=C[C@H](C(C)(C)C)C[C@H](OCc2ccc(CO)cc2)O1	4	?	8	?	24	-8%
SMILES	HCMV inh	Pf growth 48h	Cycloheximide cs	Pf growth 96h	Shiga toxin inh	HCV inh
CC(C)(C)C(C(Oc1ccc(Cl)cc1)n1cncn1)n1nnnc1C(c1cccc(Cl)c1)N1CCCCC1 (stereo not drawn)	.	1.9µM*	1	2.1µM*	2	?
C/C(N)=C(/C#N)C(=O)COC(=O)c1cccc2ccccc12	35	58%	37*	40%	95*	?
CNS(=O)(=O)c1ccc(NC(=O)c2cc(-c3ccncc3)nc3ccc(Cl)cc23)cc1	?	13µM*	9	44%	26	.
CCN(CC(=O)Nc1ccc2c(c1)OCO2)Cc1nc2ccccc2c(=O)[nH]1	-100*	?	11	?	-12	-14%
COC(=O)C1CCN(c2nc3ccccc3nc2C(C#N)C(=O)NCCc2ccccc2)CC1 (stereo not drawn)	138	-2%	11	15µM*	76	3%
CSc1nc(NCCCO)c2c3c(sc2n1)CN(C)CC3	-4	?	0	5.2µM*	-2	?
COc1cnc(-c2ccccn2)nc1N(C)c1ccccc1	-98*	0.93µM*	48*	0.93µM*	66*	10µM*
O=C(Nc1ccc(S(=O)(=O)NCC2CCCO2)cc1)c1cccc(F)c1 (stereo not drawn)	-21	-7%	-4	17%	6	?
Cc1ccc2nc(Cl)c3cc(C(=O)NCCCN4CCCC4)sc3c2c1	-35	?	-2	58%	-12	8.9µM*
COc1ccc(C(=O)N2CCCc3ccccc32)cc1Br	-6	-11%	1	?	-7	5%
CC(=O)Nc1ccc(C(=O)Nc2ccc(S(=O)(=O)Nc3nccc(C)n3)cc2)cc1	-13	17%	-3	0%	-1	5%
S=C(NCCc1ccccc1)Nc1ccc(N2CCCCC2)cc1	16	?	20*	?	32	-22%
Cc1cccc(N(CC(=O)NC2CCCC2)C(=O)CNC(=O)c2ccco2)c1C	50	5%	-2	?	-9	4%
O=C(c1ccc(-n2cncn2)c([N+](=O)[O-])c1)N1CCN(c2cccc(Cl)c2)CC1	-26	4%	-3	-25%	-13	.
O=C(c1ccc(Br)o1)N1CCC(Cc2ccccc2)CC1	27	13µM*	11	-17%	5	.
COCCNC(=O)/C(C#N)=C1\N=C(N)c2ccccc21	24	-14%	13	1%	-8	-14%
CCOc1ccccc1CN1CCc2nc(Nc3ccc4c(c3)OCCO4)ncc2C1	-23	.	.	.	.	.
c1ccc(C2=NOC(c3nnc(-c4ccccc4)o3)C2)cc1 (stereo not drawn)	0	.	.	.	.	12%
COc1ccc(NC(=O)CSc2nnc(Cc3cccn3C)n2-c2ccc(F)cc2)cc1OC	6	?	6	?	15	-17%
CCCN1CCN(C(=O)Cn2c(-c3cccs3)cc3ccccc32)CC1	12	.	.	.	.	.
